22 compounds from PubChem BioAssay (Tox21) can be followed below.

A number with no mark means an inactive call. Records with an inconclusive call do not appear. Calls of active or inactive are those of the source. Calls come from the whole dose curve; as a rule, active = well fitted curve in the direction sought with a large enough effect in the repeat runs; inconclusive = weak or mixed curves; inactive = no such curve, though single readings can be large; an effect the other way counts as inactive or inconclusive.

Test [1] in a line: A CellTox Green Cytotoxicity Assay to monitor cytotoxicity in HEK293 cells - 32 hour (AID 1224881). Note: nearly all actives have a fitted effect of over 40% in size. In short, it runs like this:
(§1)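 Each value comes from one timepoint of a single continuous run in which HEK293 cells with CellTox Green were exposed to compound for up to 40 h at 37 C, dye fluorescence rising with cell death.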

A short description of test [2]: A CellTox Green Cytotoxicity Assay to monitor cytotoxicity in HepG2 cells - 0 hour (AID 1224882). Note: nearly all actives have a fitted effect of over 35% in size. The method in brief: (§2)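 Continuous culture of HepG2 cells with a membrane-impermeant DNA dye; rising fluorescence marks dead cells. Compound exposure lasted up to 40 h at 37 C, with reads every 8 h from 0 h.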
A short description of test [3]: A CellTox Green Cytotoxicity Assay to monitor cytotoxicity in HepG2 cells - 32 hour (AID 1224883). Note: nearly all actives have a fitted effect of over 50% in size. In short, it runs like this: as §2
Test [4] in a line: A CellTox Green Cytotoxicity Assay to monitor cytotoxicity in HEK293 cells - 8 hour (AID 1224884). Note: nearly all actives have a fitted effect of over 35% in size. The method in brief:
as §1

The nature of test [5]: qHTS RealTime-Glo MT Cell Viability Assay in HepG2 cells - 16 hour (AID 1224885). Note: nearly all actives have a fitted effect of over 50% in size. In short, it runs like this:
(§3)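 Tox21 10K library screened in qHTS format on HepG2 cells carrying RealTime-Glo reagents. Compounds were added after a 5 h preincubation, and the luminescent signal from continuous culture was measured repeatedly during 40 h treatment.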

Test [6] can be described thus: qHTS RealTime-Glo MT Cell Viability Assay in HEK293 cells - 8 hour (AID 1224887). For activity change, negative = cytotoxicity: top concentration of the series differs between compounds. Note: nearly all actives have a fitted effect of over 50% in size. Note: potency is the fitted concentration of half-maximal effect. The method in brief:
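qHTS format; HEK293 cells with NanoLuc/prosubstrate reagent, 37 C/5% CO2 for 5 h pre-dosing; compounds 23 nL in DMSO; luminescence at each time point reflects viable cells.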
A general note: Quantitative high-throughput screening tests each substance at several concentrations.

Test [7] in a line: A CellTox Green Cytotoxicity Assay to monitor cytotoxicity in HEK293 cells - 16 hour (AID 1224888). Note: nearly all actives have a fitted effect of over 35% in size. In short, it runs like this:
as §1

Test [8] in a line: qHTS RealTime-Glo MT Cell Viability Assay in HepG2 cells - 0 hour (AID 1224889). Note: nearly all actives have a fitted effect of over 50% in size. In short, it runs like this:
as §3

A short description of test [9]: qHTS RealTime-Glo MT Cell Viability Assay in HEK293 cells - 24 hour (AID 1224886). For activity change, negative = cytotoxicity: top concentration of the series differs between compounds. Note: nearly all actives have a fitted effect of over 50% in size. Note: potency is the fitted concentration of half-maximal effect. The method in brief: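 Luminescence generated by NanoLuc from substrate produced by living HEK293 cells served as the viability signal. Each value reflects the reading at its stated time point during continuous 40 h compound exposure at 37 C.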
A short description of test [10]: A CellTox Green Cytotoxicity Assay to monitor cytotoxicity in HepG2 cells - 8 hour (AID 1224890). Note: nearly all actives have a fitted effect of over 45% in size. The method in brief:
as §2
% is set by controls: 0 for no effect and ±100 for the full control effect.

As to `N[C@@H](C(=O)N[C@@H]1C(=O)N2C(C(=O)O)=C(Cl)CS[C@H]12)c1ccccc1`, the cytotoxicity increase in test [1] was -0.855% [at 6.97 µM]; in test [3], -17.5% [at 6.97 µM]; in [4] it was 0.155% [at 6.97 µM]. In [2], the cytotoxicity was -11.9% [at 6.97 µM]. Moreover, in test [5], the activity change, negative = cytotoxic was 1.78% [at 6.97 µM]. Also, the activity change, negative = cytotoxicity is 11.8% [at 6.97 µM] in test [6] and 1.57% [at 6.97 µM] in test [8]. Further, in test [7], the activity change is 1.42% [at 6.97 µM, stronger effect = higher value].

As for `COc1c(N2C[C@@H]3CCCN[C@@H]3C2)c(F)cc2c(=O)c(C(=O)O)cn(C3CC3)c12`, the Potency result in test [1], in test [2], in test [3], in test [4], in test [5] and in test [9] was “inactive” in each case. The Potency result in test [7], in [8] and in test [10] was “inactive” each time.

Regarding `CC(C)(C)c1nnc(NS(=O)(=O)c2ccccc2)s1`, the Potency entry in [1], in test [2], in test [3], in test [4], in test [5] and in test [9] was “inactive” each time. The Potency entry in [7], in test [8] and in test [10] was “inactive” throughout.

For `CN1CCN(c2cc3c(cc2F)c(=O)c(C(=O)O)cn3-c2ccc(F)cc2)CC1`, the Potency result in test [1], in test [2], in test [3], in test [4], in test [5] and in [6] was “inactive” throughout. Moreover, the Potency entry in test [7], in test [8] and in [10] was “inactive” in each case.

Turning to `CN1CCC(=C2c3ccccc3CC(=O)c3sccc32)CC1`, the Potency entry in test [1], in test [2], in [3], in test [4], in test [5] and in [9] was “inactive” each time. Also, the Potency result in [7], in test [8] and in test [10] was “inactive” each time.

For the compound `OC(CCN1CCCCC1)(c1ccccc1)C1CC2C=CC1C2` (configuration not stated), the Potency result in [1], in test [2], in [3], in [4], in test [5] and in [6] was “inactive” in each case. In addition, the Potency result in [7], in test [8] and in test [10] was “inactive” in each case.

Consider `COCCCOCCCOC`, for which the Potency entry in [1], in test [2], in test [4], in test [5], in test [9] and in test [6] was “inactive” each time. The Potency result in test [7], in test [8] and in test [10] was “inactive” throughout.

With `C[N+](C)(C)CCCCCC[N+](C)(C)C`, the Potency entry in test [1], in test [2], in [3], in test [4], in test [9] and in test [6] was “inactive” each time. Besides, the Potency result in test [7], in test [8] and in test [10] was “inactive” each time.

For `NS(=O)(=O)c1ccccc1Cl`, the Potency result in [1], in [3], in test [4], in [5], in [9] and in [6] was “inactive” throughout. Further, the Potency result in [7], in [8] and in test [10] was “inactive” in each case.

For the compound `CC(=O)N(CC(O)CO)c1c(I)c(C(=O)NCCO)c(I)c(C(=O)NCC(O)CO)c1I` (configuration not stated), the Potency result in test [1], in test [2], in [3], in test [4], in test [9] and in test [6] was “inactive” in each case. Besides, the Potency entry in test [7], in [8] and in test [10] was “inactive” each time.

With `NCCc1cnc[nH]1`, the Potency result in [1], in test [3], in test [4], in [5], in test [9] and in test [6] was “inactive” throughout. For the same compound, the Potency entry in test [7], in [8] and in test [10] was “inactive” throughout.

In the case of `CCOC(=O)Nc1ccc(NCc2ccc(F)cc2)nc1N`, the Potency entry in test [1], in test [3], in [4], in [5], in [9] and in test [6] was “inactive” throughout. Further, the Potency entry in test [7] and in test [8] was “inactive” throughout.

Consider `O=C(CCCN1CCC(O)(c2cccc(C(F)(F)F)c2)CC1)c1ccc(F)cc1`, for which the Potency result in [1], in test [2], in [4], in [5], in test [7] and in [8] was “inactive” each time. For the same compound, the Potency in test [9] was 16.9 µM (active); in test [6], 15.1 µM (active).

As for `ClC(Cl)(Br)Br`, the Potency entry in test [1], in test [3], in [4], in test [5], in test [9] and in [6] was “inactive” throughout. Moreover, the Potency entry in test [7], in [8] and in test [10] was “inactive” in each case.

As for `CCOC(=O)CCC(C)=O`, the Potency entry in [1], in [2], in [3], in test [4], in test [6] and in test [7] was “inactive” in each case. The Potency result in test [8] and in [10] was “inactive” each time.

For `O=C(CCCN1CCN(c2ccccn2)CC1)c1ccc(F)cc1`, the Potency result in test [1], in [2], in test [3], in [4], in test [7] and in [8] was “inactive” throughout.

For `CCCCCSCCCCC`, the Potency entry in test [1], in test [2], in test [3], in [4], in test [9] and in [6] was “inactive” each time. Also, the Potency result in test [7], in test [8] and in [10] was “inactive” each time.

With `Cc1[nH]c(=O)c(C#N)cc1-c1ccc2nccn2c1`, the Potency result in [1], in test [2], in test [3], in test [4], in test [6] and in test [7] was “inactive” in each case. Further, the Potency entry in test [8] and in test [10] was “inactive” each time.

On to `CN1CCCC1`, for which the Potency entry in test [1], in test [2], in test [3], in [9], in [7] and in test [8] was “inactive” each time. The Potency result in test [10] was “inactive”.

With `COCCc1ccc(OCC(O)CNC(C)C)cc1` (configuration not stated), the Potency result in test [1], in test [2], in [3], in test [4], in [9] and in test [7] was “inactive” in each case. Besides, the Potency result in test [8] is “inactive”.

Consider `CN1CC(=O)NC1=N`, for which the Potency result in test [1], in test [2], in test [3], in test [4], in test [6] and in [7] was “inactive” each time. The Potency entry in test [8] and in [10] was “inactive” in each case.

`Nc1nc2c(ncn2COC(CO)CO)c(=O)[nH]1`: the Potency result in test [1], in test [2], in test [3], in test [4], in test [7] and in [10] was “inactive” each time.
